From paper PMC7862700, “An all-to-all approach to the identification of sequence-specific readers for epigenetic DNA modifications on cytosine”

How the values were obtained:
Assay in all cases: DAPPL (digital affinity profiling via proximity ligation, sequencing); 10 mM Tris-HCl pH 7.5, 50 mM NaCl, 1 mM DTT, 4% glycerol, room temperature, 30 min; GST-TFs on glutathione beads, 16-mer random dsDNA library, 0.1% formaldehyde crosslink after washing; high values mean tight binding
[1] = target: T1, FLI1 (Homo sapiens, UniProt Q01543 1-452); settings: protein: recombinant; tags: N-terminal GST; dsDNA, one strand shown
T1 sequence: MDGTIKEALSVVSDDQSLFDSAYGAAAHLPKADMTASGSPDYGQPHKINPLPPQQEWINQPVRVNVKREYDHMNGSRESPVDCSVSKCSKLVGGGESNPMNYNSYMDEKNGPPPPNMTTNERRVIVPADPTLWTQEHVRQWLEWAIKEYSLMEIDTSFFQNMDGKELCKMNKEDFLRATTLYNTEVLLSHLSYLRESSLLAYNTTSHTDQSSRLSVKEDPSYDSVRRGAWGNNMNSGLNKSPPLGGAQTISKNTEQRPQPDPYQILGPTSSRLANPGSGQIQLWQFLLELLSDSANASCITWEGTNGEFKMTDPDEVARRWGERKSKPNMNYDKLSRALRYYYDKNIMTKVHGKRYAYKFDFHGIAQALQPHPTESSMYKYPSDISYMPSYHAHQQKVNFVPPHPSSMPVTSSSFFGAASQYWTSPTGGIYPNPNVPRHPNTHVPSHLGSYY
Procedure, shortened: (§1)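 GST fusions of human transcription factors were expressed in yeast and captured with glutathione beads. Once given DNA barcodes and pooled alongside a tag-only sample, they were incubated for 30 min at room temperature with 200 nmole of a random double-stranded 16-mer DNA library in Tris/NaCl/DTT/glycerol buffer, then washed, crosslinked (0.1% formaldehyde), proximity-ligated, PCR-amplified and sequenced on an Illumina NextSeq500. The binding signal of each hexamer is its read frequency for a factor divided by its frequency for the tag-only sample.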

[2] = target: T2, ELK1 (Homo sapiens, UniProt P19419 1-428); settings: protein: recombinant; tags: N-terminal GST; dsDNA, one strand shown
T2 sequence: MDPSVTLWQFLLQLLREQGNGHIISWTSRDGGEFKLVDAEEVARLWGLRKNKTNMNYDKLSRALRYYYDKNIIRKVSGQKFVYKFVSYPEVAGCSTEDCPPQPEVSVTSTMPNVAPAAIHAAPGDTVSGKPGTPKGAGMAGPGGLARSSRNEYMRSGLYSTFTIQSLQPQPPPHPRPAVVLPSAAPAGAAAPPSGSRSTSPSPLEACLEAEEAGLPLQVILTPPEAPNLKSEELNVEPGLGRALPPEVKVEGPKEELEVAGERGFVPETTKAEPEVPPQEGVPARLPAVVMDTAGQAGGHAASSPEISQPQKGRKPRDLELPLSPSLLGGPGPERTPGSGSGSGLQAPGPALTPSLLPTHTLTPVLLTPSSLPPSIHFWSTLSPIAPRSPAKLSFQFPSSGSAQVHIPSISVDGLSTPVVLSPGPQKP
Procedure, shortened: as §1

[3] = target: T3, GABPA (Homo sapiens, UniProt Q06546 1-454); settings: protein: recombinant; tags: N-terminal GST; dsDNA, one strand shown
T3 sequence: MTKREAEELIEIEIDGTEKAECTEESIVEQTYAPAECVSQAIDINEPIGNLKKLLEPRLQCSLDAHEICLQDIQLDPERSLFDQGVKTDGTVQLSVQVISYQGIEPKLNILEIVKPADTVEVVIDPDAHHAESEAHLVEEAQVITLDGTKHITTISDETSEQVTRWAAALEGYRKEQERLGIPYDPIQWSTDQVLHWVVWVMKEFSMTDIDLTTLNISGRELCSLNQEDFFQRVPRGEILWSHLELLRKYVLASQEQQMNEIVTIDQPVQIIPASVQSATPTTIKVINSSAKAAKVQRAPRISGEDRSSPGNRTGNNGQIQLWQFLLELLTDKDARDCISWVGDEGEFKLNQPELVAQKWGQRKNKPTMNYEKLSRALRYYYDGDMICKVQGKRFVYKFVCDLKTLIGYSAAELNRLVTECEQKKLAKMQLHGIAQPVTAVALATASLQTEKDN
Procedure, shortened: as §1

[4] = target: T4, ERG (Homo sapiens, UniProt P11308 1-479); settings: protein: recombinant; tags: N-terminal GST; dsDNA, one strand shown
T4 sequence: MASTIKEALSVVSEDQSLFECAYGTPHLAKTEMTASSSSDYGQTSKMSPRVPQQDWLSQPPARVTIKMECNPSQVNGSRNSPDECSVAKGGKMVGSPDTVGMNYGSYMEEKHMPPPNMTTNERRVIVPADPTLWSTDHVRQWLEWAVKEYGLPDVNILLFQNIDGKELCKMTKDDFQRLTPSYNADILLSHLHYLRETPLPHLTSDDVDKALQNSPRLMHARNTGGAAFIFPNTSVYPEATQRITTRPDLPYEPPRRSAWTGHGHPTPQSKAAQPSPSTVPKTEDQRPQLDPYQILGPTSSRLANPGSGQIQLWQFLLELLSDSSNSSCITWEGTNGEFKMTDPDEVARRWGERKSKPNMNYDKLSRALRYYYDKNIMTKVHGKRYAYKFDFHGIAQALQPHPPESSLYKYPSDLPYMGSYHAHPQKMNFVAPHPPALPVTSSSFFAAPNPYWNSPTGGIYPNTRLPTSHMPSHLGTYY
Procedure, shortened: as §1

[5] = target: ELF1 (Homo sapiens, UniProt P32519 1-619); settings: protein: recombinant; tags: N-terminal GST; dsDNA, one strand shown
Chain of ELF1 (P32519 whole entry): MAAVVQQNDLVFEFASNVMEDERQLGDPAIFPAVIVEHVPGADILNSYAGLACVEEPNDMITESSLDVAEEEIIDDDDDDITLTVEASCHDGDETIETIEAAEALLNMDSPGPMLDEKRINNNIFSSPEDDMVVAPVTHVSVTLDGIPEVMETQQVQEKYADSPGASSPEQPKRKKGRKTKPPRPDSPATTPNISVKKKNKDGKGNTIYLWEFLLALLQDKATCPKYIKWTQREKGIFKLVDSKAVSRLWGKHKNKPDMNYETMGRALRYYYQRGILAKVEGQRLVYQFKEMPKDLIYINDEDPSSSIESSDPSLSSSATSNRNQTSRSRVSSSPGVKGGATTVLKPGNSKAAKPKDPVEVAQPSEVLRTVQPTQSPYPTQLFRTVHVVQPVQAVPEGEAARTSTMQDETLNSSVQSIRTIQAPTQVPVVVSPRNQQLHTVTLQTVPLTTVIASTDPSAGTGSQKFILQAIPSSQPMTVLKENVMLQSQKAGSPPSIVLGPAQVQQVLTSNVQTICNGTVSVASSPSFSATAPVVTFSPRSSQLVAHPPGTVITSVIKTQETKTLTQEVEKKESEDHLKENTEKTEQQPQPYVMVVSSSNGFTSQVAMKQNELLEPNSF
Procedure, shortened: as §1

[6] = target: T5, EHF (Homo sapiens, UniProt Q9NZC4 1-300); settings: protein: recombinant; tags: N-terminal GST; dsDNA, one strand shown
T5 sequence: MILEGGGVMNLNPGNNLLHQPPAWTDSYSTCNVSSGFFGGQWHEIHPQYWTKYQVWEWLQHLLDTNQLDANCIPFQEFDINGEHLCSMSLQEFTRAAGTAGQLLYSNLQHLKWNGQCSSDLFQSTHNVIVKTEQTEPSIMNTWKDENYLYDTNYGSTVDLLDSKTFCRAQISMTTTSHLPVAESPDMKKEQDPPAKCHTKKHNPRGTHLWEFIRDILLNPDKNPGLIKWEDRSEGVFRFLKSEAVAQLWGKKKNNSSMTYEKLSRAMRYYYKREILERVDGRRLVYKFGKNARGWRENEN
Procedure, shortened: as §1

[7] = target: SPI1 (Homo sapiens, UniProt P17947 1-270); settings: protein: recombinant; tags: N-terminal GST; dsDNA, one strand shown
Procedure, shortened: as §1

[8] = target: SPIB (Homo sapiens, UniProt Q01892 1-262); settings: protein: recombinant; tags: N-terminal GST; dsDNA, one strand shown
Chain of SPIB (Q01892 whole entry): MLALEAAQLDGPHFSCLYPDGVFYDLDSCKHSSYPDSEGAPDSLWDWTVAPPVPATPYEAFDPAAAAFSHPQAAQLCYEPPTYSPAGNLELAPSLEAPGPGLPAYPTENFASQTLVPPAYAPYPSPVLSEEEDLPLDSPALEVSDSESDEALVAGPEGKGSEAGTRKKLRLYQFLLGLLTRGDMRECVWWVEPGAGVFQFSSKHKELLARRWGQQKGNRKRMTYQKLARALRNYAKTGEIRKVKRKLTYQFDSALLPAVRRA
Procedure, shortened: as §1

[9] = target: T6, ELK3 (Homo sapiens, UniProt P41970 1-407); settings: protein: recombinant; tags: N-terminal GST; dsDNA, one strand shown
T6 sequence: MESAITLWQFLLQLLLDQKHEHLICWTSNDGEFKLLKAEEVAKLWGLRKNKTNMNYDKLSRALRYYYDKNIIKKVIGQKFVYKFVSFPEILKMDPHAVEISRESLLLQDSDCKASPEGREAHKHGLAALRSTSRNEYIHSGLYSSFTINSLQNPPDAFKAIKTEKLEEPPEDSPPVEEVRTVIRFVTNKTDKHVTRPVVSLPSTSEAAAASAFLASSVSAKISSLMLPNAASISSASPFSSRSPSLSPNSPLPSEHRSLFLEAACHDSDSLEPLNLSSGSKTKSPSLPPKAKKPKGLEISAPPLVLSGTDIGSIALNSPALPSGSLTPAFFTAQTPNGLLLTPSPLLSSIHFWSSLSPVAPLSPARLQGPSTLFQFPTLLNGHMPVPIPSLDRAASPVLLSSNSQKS
Procedure, shortened: as §1

[10] = target: T7, FEV (Homo sapiens, UniProt Q99581 1-238); settings: protein: recombinant; tags: N-terminal GST; dsDNA, one strand shown
T7 sequence: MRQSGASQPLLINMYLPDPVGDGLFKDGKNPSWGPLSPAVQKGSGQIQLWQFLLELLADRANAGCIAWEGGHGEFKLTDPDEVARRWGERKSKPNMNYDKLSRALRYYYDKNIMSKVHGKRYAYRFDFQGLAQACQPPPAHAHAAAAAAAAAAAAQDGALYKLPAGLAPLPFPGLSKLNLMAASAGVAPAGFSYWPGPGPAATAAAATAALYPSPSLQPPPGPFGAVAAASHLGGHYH
Procedure, shortened: as §1

[11] = target: ETV5 (Homo sapiens, UniProt P41161 1-510); settings: protein: recombinant; tags: N-terminal GST; dsDNA, one strand shown
Chain of ETV5 (P41161 whole entry): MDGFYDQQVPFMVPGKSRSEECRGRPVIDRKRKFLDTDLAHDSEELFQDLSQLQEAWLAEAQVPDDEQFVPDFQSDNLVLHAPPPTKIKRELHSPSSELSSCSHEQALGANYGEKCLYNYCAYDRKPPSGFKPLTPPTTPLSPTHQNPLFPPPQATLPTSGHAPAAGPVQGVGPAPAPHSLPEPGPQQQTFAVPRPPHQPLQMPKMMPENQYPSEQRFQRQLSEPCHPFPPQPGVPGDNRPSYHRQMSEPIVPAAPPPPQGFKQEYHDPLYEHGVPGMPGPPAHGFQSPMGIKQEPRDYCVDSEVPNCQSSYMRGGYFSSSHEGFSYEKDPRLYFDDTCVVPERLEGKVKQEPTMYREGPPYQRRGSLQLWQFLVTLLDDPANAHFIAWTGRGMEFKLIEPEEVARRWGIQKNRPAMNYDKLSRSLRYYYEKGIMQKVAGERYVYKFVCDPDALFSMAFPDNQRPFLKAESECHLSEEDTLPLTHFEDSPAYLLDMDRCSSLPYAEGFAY
Procedure, shortened: as §1

[12] = target: HSF1 (Homo sapiens, UniProt Q00613 1-529); settings: protein: recombinant; tags: N-terminal GST; chain copies: 3; dsDNA, one strand shown
Chain of HSF1 (Q00613 whole entry): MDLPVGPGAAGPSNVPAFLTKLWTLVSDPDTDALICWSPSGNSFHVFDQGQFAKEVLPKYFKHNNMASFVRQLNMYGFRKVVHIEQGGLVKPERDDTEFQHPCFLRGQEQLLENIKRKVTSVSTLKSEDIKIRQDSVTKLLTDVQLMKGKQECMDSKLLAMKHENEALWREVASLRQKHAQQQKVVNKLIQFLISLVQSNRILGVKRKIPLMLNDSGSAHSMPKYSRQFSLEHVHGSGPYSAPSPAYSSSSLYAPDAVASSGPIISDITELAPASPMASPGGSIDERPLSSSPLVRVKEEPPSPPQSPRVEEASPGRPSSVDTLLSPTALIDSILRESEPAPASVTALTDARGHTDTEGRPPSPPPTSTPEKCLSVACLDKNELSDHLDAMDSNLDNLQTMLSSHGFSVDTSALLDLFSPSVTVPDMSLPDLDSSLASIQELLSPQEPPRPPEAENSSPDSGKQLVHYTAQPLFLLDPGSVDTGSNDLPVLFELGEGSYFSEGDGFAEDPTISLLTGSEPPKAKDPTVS
Procedure, shortened: as §1

[13] = target: T8, SPIC (Homo sapiens, UniProt Q8N5J4 1-248); settings: protein: recombinant; tags: N-terminal GST; dsDNA, one strand shown
T8 sequence: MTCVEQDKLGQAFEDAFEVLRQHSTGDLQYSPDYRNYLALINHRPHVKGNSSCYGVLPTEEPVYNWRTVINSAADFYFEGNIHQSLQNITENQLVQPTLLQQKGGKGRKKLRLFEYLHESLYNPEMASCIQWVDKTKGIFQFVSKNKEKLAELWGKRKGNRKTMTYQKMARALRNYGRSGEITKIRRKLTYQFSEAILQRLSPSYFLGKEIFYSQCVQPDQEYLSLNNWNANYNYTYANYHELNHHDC
Procedure, shortened: as §1

[14] = target: ELF4 (Homo sapiens, UniProt Q99607 1-663); settings: protein: recombinant; tags: N-terminal GST; dsDNA, one strand shown
Chain of ELF4 (Q99607 whole entry): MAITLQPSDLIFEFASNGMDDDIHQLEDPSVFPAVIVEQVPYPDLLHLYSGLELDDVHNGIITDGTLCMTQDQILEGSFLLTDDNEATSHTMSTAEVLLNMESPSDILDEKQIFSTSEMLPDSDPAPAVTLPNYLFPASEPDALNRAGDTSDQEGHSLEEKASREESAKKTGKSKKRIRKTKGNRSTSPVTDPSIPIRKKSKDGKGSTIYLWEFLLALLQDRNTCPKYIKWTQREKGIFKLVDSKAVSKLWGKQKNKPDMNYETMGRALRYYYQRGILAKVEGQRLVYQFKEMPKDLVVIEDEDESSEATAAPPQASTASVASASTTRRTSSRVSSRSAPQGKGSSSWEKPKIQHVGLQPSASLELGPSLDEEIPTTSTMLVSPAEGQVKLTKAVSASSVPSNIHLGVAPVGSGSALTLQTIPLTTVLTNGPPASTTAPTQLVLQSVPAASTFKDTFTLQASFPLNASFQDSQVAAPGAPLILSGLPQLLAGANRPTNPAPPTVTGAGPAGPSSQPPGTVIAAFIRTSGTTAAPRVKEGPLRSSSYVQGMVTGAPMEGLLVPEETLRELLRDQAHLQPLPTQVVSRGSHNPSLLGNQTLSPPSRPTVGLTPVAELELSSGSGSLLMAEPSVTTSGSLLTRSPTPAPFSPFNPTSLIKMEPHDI
Procedure, shortened: as §1

[15] = target: T9, ELK4 (Homo sapiens, UniProt P28324-2 1-405); settings: protein: recombinant; tags: N-terminal GST; dsDNA, one strand shown
T9 sequence: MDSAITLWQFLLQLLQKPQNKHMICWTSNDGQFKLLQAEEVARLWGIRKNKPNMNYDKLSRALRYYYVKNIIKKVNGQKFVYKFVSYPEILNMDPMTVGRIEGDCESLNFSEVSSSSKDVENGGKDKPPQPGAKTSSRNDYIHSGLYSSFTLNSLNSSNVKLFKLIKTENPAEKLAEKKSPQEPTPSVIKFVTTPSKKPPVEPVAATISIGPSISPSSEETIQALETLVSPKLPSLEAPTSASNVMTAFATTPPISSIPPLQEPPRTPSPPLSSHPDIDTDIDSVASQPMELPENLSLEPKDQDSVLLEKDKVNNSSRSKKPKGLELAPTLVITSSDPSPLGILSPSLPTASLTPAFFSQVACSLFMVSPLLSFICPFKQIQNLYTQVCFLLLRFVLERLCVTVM
Procedure, shortened: as §1

[16] = target: T10, ETV2 (Homo sapiens, UniProt O00321 1-342); settings: protein: recombinant; tags: N-terminal GST; dsDNA, one strand shown
T10 sequence: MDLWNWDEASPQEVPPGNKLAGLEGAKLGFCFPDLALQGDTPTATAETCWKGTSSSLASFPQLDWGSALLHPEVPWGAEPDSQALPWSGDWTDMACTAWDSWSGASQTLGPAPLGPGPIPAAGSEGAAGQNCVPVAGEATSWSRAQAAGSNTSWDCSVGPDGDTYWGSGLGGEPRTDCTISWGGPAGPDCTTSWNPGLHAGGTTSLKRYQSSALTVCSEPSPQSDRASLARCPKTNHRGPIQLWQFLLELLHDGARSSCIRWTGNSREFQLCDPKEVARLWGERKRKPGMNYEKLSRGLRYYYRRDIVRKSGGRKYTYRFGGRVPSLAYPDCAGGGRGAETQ
Procedure, shortened: as §1

[17] = target: T11, ELF3 (Homo sapiens, UniProt P78545 1-371); settings: protein: recombinant; tags: N-terminal GST; dsDNA, one strand shown
T11 sequence: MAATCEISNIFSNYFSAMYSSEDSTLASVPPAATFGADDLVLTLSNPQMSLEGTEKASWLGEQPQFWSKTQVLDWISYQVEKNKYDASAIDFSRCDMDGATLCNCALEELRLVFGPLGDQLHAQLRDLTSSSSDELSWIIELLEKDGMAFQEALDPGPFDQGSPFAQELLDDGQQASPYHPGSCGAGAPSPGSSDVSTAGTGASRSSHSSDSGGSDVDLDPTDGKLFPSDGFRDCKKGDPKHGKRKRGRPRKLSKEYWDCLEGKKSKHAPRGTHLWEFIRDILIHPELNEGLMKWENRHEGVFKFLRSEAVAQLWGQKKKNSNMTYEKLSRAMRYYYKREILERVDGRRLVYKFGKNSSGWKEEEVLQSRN
Procedure, shortened: as §1

[18] = target: CRX (Homo sapiens, UniProt O43186 1-299); settings: protein: recombinant; tags: N-terminal GST; dsDNA, one strand shown
Chain of CRX (O43186 whole entry): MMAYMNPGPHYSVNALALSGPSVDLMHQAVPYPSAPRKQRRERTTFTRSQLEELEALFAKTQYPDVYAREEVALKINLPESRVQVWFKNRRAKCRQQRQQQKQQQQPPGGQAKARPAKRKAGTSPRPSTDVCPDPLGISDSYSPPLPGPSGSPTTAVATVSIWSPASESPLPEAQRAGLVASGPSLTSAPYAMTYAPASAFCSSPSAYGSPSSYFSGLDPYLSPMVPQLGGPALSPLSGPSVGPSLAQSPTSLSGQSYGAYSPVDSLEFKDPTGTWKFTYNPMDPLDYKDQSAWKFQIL
Procedure, shortened: as §1

[19] = target: ETV1 (Homo sapiens, UniProt P50549 1-477); settings: protein: recombinant; tags: N-terminal GST; dsDNA, one strand shown
Chain of ETV1 (P50549 whole entry): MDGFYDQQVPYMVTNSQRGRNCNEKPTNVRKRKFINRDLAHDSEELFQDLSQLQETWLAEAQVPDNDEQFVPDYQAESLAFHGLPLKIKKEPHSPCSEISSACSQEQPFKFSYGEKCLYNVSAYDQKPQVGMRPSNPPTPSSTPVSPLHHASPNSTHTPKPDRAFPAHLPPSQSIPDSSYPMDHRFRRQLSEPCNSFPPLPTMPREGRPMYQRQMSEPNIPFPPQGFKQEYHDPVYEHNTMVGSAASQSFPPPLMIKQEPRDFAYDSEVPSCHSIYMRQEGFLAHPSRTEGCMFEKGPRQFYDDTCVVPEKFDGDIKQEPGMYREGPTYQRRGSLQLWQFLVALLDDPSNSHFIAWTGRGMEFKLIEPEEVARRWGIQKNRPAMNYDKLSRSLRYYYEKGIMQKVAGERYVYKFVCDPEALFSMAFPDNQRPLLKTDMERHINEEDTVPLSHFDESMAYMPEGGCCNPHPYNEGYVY
Procedure, shortened: as §1

For TCTACG, the binding signal [1] was 1.37 fold enrichment (6-mer frequency, TF over GST control), the binding signal [2] was 1.4 fold enrichment (6-mer frequency, TF over GST control) and the binding signal [3] was 1.3 fold enrichment (6-mer frequency, TF over GST control). For the same sequence, the binding signal [4] was 1.32 fold enrichment (6-mer frequency, TF over GST control), the binding signal [5] was 1.38 fold enrichment (6-mer frequency, TF over GST control) and the binding signal [6] was 1.32 fold enrichment (6-mer frequency, TF over GST control). For the same sequence, the binding signal [7] was 1.49 fold enrichment (6-mer frequency, TF over GST control), the binding signal [8] was 1.44 fold enrichment (6-mer frequency, TF over GST control) and the binding signal [9] was 1.28 fold enrichment (6-mer frequency, TF over GST control). The binding signal [10] was 1.52 fold enrichment (6-mer frequency, TF over GST control), the binding signal [11] was 1.3 fold enrichment (6-mer frequency, TF over GST control) and the binding signal [12] was 1.49 fold enrichment (6-mer frequency, TF over GST control). The binding signal [13] was 1.3 fold enrichment (6-mer frequency, TF over GST control), the binding signal [14] was 1.37 fold enrichment (6-mer frequency, TF over GST control) and the binding signal [15] was 1.36 fold enrichment (6-mer frequency, TF over GST control). For the same sequence, the binding signal [16] was 1.38 fold enrichment (6-mer frequency, TF over GST control), the binding signal [17] was 1.5 fold enrichment (6-mer frequency, TF over GST control) and the binding signal [18] was 1.44 fold enrichment (6-mer frequency, TF over GST control). The binding signal [19] was 1.44 fold enrichment (6-mer frequency, TF over GST control).
